A549 viability – A549 cytotoxicity, counter-screen for Nrf2 inhibitors; AID 504648; 0.16% of 390,000 active; A549 ARE-Fluc cells, CellTiter-Fluor viability, 18-24 h; Potency, µM (titrated, usually from 46 µM), most hits filed as inhibitors
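A549 ARE-Fluc cells in 5% FBS OPTI-MEM, 5000 cells/well, rested 2 h then exposed to compounds in concentration-response for 18-24 h at 37 °C. Viability by CellTiter-Fluor fluorescence (Ex 405/Em 525) after 30 min; luciferase luminescence (BugLite, 15 min, RT) read afterwards.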
IL-2 act – IL-2 activation; IL-2 activation reporter assay, cell-based qHTS; stimulated with anti-CD3/CD4/CD28 beads; in transgenic mouse T cells; activation, % (series mostly up to about 46 µM); 0.065% of 360,000 active; AID 652025; in the data active = activation above about 50%; inconclusive = mostly about 30% to 49%
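Unstimulated transgenic mouse T cells; 60-min compound exposure; bead-based TCR/CD4/CD28 stimulation; 18 h culture, 37 degrees C; dual fluorescence (EGFP, DsRed) plate cytometry.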
Nrf2 activator – Nrf2 pathway activation. AREc32 ARE-luciferase reporter (MCF7-derived line), luminescence, 24 h. 0.31% of 410,000 active. AID 624171. Potency, µM (series often up to 46.1 µM), hits mostly activators; also: nearly all actives have a fitted effect of over 65% in size
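AREc32 cells carrying an ARE-driven firefly luciferase reporter were seeded at 1000 cells/well in OPTI-MEM with 5% FBS, then exposed to compound for 24 hr at 37 deg C. Luminescence was read with Steady-Glo after 30 min at RT.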
Nrf2 inh – Nrf2 pathway inhibition | A549 ARE-Fluc reporter, luciferase luminescence, 18-24 h | Potency, µM (series often up to 46 µM), actives largely listed as inhibitors | 2.1% of 360,000 active | AID 504444; also: nearly all actives have a fitted effect of over 60% in size
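Nrf2 activity is the BugLite luminescence, read 15 min after reagent at room temperature, following CellTiter-Fluor cytotoxicity readout (30 min, 37C). Compound titrations were applied for 18-24 h to 5000 A549 ARE_Fluc cells/well in 5% FBS OPTI-MEM.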
Each line names hits and unclear results; the compound was inactive in the other large screens. A selection: hits, their analogues and other compounds. The true share with any hit is near 2.3%. Unless noted, calls follow the shape of the dose curve; as a rule, active = well fitted curve in the direction sought with a large enough effect; inconclusive = small, poorly fitted or top-dose-only effect, or another doubt; inactive = no such curve, though single readings can be large; an effect the other way counts as inactive or inconclusive.

CCOc1ccc(N(C)S(=O)(=O)c2ccc(C)c(C(=O)NCCc3ccc(OC)cc3)c2)cc1	Nrf2 inh inconclusive
COc1ccc(NC(=O)c2nc(SCc3ccccc3F)ncc2Cl)cc1	none (no result: IL-2 act)
S=C(NCC1(c2ccccc2)CCCC1)Nc1ccccc1	Nrf2 inh 16µM
O=C(NN/C(=N/S(=O)(=O)c1ccc(Cl)cc1)c1ccccc1)c1cccc(Cl)c1	Nrf2 activator 4.5µM, Nrf2 inh inconclusive
O=C(NCc1ccccn1)c1ccc(COc2ccc(Cl)cc2)o1	Nrf2 inh 23µM
COc1ccc(C(=O)NCCn2cc(SCc3cc(C)ccc3C)c3ccccc32)cc1	A549 viability inconclusive, Nrf2 inh 18µM (no result: IL-2 act)
Cc1cc(NC(=O)Nc2cc(Cl)sc2Cl)no1	Nrf2 activator 3.16µM
N#Cc1ccc(C(=O)NCC(=O)OC(C(=O)Nc2cc(C(F)(F)F)ccc2Cl)c2ccccc2)cc1 (configuration not stated)	none (no result: IL-2 act, Nrf2 activator)
COc1ccc(N2CCN(C(=O)C(=O)c3cc(OC)c4ccccc4c3)CC2)cc1	none (no result: A549 viability, Nrf2 activator, Nrf2 inh)
CCOc1ccc(NC(=O)CSc2nccn2-c2cccc(C)c2C)cc1	none (no result: IL-2 act, Nrf2 inh)
COc1ccc(CNC(=O)c2c(O)nc3c(C)cccn3c2=O)cc1	none (no result: IL-2 act)
c1ccc(C[n+]2cccc(-c3ccccc3)c2)cc1	Nrf2 inh 18µM
COc1ccc(Cc2noc(CN3CCN(Cc4cccc(Cl)c4)CC3)n2)cc1OC	Nrf2 inh inconclusive
Cc1cccc(-c2csc3ncnc(Sc4nnnn4C)c23)c1	Nrf2 inh inconclusive (no result: IL-2 act, Nrf2 activator)
Cc1ccccc1OCC(=O)N/N=C/c1ccc([N+](=O)[O-])o1	Nrf2 inh inconclusive
CCOc1cc(-c2ccc(OC(=O)c3ccc(Cl)cc3)c(OC)c2)cc(=O)c2c(C)oc(C)c12	none (no result: IL-2 act)
C[C@H](CO)N1C[C@H](C)[C@@H](CN(C)Cc2ccc(Cl)c(Cl)c2)Oc2c(NC(=O)CCC(F)(F)F)cccc2C1=O	Nrf2 inh 18µM
Cc1cccc(NC(=O)CN2CCN(C(=O)CN3C(=O)NC4(CC(C)CC(C)(C)C4)C3=O)CC2)c1C (configuration not stated)	Nrf2 inh 16µM
Cc1cccc(C)c1OCCCn1c(CCNC(=O)C2CCCCC2)nc2ccccc21	A549 viability inconclusive, Nrf2 inh inconclusive (no result: IL-2 act)
Cc1ccc(-c2csc(NC(=O)c3ccccc3F)c2C(=O)O)cc1	Nrf2 inh inconclusive
Cc1cc(/N=C/C=C2\N(C)c3ccccc3C2(C)C)n(CCC#N)n1	A549 viability 15µM, Nrf2 inh inconclusive
Cc1ccc(/C=N/Nc2ncc(Cl)cc2Cl)s1	A549 viability 5.8µM, Nrf2 inh inconclusive
N#CC1=C(N)C(C#N)(C#N)C(c2ccncc2)C2CN(C(=O)OCc3ccccc3)CC=C12 (configuration not stated)	Nrf2 activator inconclusive, Nrf2 inh 23µM
Cc1ccc(C(C(=O)NC2CCCCC2)N(Cc2ccccc2)C(=O)Cc2c[nH]c3ccccc23)o1 (configuration not stated)	A549 viability inconclusive, Nrf2 inh inconclusive
CCOC(=O)N1CC=C2C(C#N)=C(N)C(C#N)(C#N)[C@H](c3ccccc3OCC)[C@H]2C1	A549 viability inconclusive, Nrf2 inh 16µM
COc1ccc(S(=O)(=O)N2CCN(CC(=O)c3[nH]c(C)c(C(C)=O)c3C)CC2)cc1OC	none
COC(=O)c1ccsc1NC(=O)CS(=O)(=O)c1ccccc1	none
CC(=O)Oc1ccc2c(c1)OC(c1ccccc1)CC21CC(C)(C)NC(=S)N1 (configuration not stated)	none
CC(=O)c1c(C)[nH]c(C(=O)CN2CCN(S(=O)(=O)c3ccc(C(C)C)cc3)CC2)c1C	Nrf2 inh 15µM
CCOC(=O)c1ccc(N2C(=O)c3[nH]nc(-c4ccc(C)cc4)c3C2c2cccs2)cc1 (configuration not stated)	A549 viability inconclusive, Nrf2 inh 23.1µM (no result: IL-2 act)
CCCC1=Nc2cc(C(=O)NCCCOCC)ccc2Sc2ccccc21	A549 viability inconclusive
Cc1ccc(-c2cc(C(=O)N/N=C/c3ccc([N+](=O)[O-])o3)c3ccccc3n2)o1	A549 viability inconclusive, Nrf2 inh 21µM
COc1cccc(N2CCN(c3ncnc4c3[nH]c3ccc(F)cc34)CC2C)c1 (configuration not stated)	A549 viability 18µM, Nrf2 inh 6.5µM
CCOC(=O)c1cc(-c2ccccc2)n(CCCC(=O)Nc2ccc(C)c(Cl)c2)c1C	none (no result: IL-2 act, Nrf2 inh)
COc1ccc(C(F)(F)F)cc1NC(=O)C(OC(=O)CNC(=O)c1ccccc1)c1ccccc1 (configuration not stated)	none (no result: IL-2 act, Nrf2 activator)
CCOC(=O)c1ccc(N2C(=O)c3n[nH]c(-c4cccs4)c3C2c2ccc(CC)cc2)cc1 (configuration not stated)	A549 viability inconclusive, Nrf2 inh 16µM (no result: IL-2 act)
C/C(N)=C(/C#N)C(=O)CSc1nc2scc(-c3ccccc3)c2c(=O)n1C	Nrf2 inh 15µM
COc1ccc(-c2nc(CSCC(=O)N3CCN(c4cccc(C)c4C)CC3)c(C)o2)cc1OC	none (no result: IL-2 act, Nrf2 inh)
COc1ccc(C)cc1-n1cnc2cc(C(=O)NC3CCCCCC3)ccc21	none (no result: IL-2 act, Nrf2 inh)
O=C(/C=C/c1ccco1)Nc1cccc(S(=O)(=O)N2CCOCC2)c1	Nrf2 activator 5.6µM
COc1cccc(N2CCN(C(=O)Cn3ncc4c(=O)oc5ccccc5c43)CC2)c1	none (no result: IL-2 act)
CCCn1c2ccccc2c2cnn(CC(=O)N(CCCOC)Cc3ccco3)c(=O)c21	Nrf2 inh inconclusive (no result: IL-2 act)
